# In the supplement of paper PMC11732987, “Enantioselective OTUD7B fragment discovery through chemoproteomics screening and high-throughput optimisation” (Communications Chemistry, 2025):
# A number with no mark means an inactive call.
# Key:
# Assay in all cases: log2 ratio of Biotin-Ahx-Ub-VS probe labelling (fragment/DMSO); higher = less target engagement (more negative = stronger competition), active = hit call of the paper (q ≤ 0.05, log2 ratio ≤ -1)
# Settings in all cases: compound concentration: 200 uM; treatment time: 3 h
# OTUD6B = target: T1, OTUD6B (UniProt Q8N6M0)
# T1 sequence (whole entry): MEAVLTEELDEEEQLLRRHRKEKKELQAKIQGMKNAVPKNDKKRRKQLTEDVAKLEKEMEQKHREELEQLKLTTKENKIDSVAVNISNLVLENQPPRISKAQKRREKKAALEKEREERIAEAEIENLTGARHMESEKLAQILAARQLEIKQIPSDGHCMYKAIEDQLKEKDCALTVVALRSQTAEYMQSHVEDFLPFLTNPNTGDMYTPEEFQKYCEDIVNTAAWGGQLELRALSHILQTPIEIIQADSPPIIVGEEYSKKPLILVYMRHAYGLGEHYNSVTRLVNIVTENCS
# Method in brief: (§1)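 Using Biotin-Ahx-Ub-VS at 0.5 µM final for 1 h, DUBs were labelled in HEK293T lysate (495 µg per sample) that had first been treated in triplicate with fragment at 200 µM or vehicle for 3 h. NeutrAvidin enrichment, LysC and trypsin digestion and diaPASEF LC-MS/MS followed. Spectronaut label-free quantities were global-median-normalised. Values are average log2 fragment/vehicle ratios by unpaired t-test, using proteins with ≥2 unique peptides.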
# OTUD7B = target: T2, OTUD7B (UniProt Q6GQQ9)
# T2 sequence (whole entry): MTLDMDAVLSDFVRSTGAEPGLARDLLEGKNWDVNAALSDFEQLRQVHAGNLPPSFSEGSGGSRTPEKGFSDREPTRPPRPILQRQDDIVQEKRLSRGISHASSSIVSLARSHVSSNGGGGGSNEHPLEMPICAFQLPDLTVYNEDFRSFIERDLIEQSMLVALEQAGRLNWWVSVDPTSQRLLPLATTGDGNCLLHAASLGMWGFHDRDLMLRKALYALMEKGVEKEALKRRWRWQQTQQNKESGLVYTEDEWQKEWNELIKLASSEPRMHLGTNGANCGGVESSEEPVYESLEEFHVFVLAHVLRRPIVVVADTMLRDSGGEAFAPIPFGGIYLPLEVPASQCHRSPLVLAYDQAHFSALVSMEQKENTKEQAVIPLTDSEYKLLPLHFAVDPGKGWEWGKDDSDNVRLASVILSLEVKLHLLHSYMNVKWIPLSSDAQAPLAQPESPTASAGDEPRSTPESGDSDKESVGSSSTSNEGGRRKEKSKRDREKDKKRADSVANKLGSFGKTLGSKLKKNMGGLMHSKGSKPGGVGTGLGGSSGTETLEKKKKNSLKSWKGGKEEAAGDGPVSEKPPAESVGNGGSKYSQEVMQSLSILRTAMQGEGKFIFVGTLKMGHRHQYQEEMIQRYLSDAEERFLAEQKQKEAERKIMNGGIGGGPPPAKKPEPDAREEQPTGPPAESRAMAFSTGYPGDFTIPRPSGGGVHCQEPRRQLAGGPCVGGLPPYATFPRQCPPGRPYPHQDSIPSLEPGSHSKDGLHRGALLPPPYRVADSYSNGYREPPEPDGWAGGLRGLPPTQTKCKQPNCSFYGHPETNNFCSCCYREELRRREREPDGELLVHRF
# Method in brief: as §1
# PRPF8 = PRPF8 (UniProt Q6P2Q9)
# Method in brief: as §1
# PSMD7 = target: T3, PSMD7 (UniProt P51665)
# T3 sequence (whole entry): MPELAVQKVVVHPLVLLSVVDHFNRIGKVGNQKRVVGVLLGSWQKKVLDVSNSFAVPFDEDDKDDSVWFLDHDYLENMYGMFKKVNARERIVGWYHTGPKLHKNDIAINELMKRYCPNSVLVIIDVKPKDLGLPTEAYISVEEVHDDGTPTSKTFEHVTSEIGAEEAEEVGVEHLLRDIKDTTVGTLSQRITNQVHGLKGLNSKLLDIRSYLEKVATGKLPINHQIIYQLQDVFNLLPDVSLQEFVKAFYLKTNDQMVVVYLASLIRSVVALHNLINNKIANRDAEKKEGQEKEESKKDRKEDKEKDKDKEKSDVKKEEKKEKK
# Method in brief: as §1
# UCHL1 = UCHL1 (UniProt P09936)
# UCHL1, sequence (P09936 whole entry, looked up): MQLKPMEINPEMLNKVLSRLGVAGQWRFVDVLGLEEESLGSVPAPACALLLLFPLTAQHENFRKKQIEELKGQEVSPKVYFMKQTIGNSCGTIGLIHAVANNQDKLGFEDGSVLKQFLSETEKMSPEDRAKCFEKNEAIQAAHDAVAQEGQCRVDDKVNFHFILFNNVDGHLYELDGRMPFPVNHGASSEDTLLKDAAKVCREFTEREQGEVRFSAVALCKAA
# Method in brief: as §1
# UCHL3 = target: T4, UCHL3 (UniProt P15374)
# T4 sequence (whole entry): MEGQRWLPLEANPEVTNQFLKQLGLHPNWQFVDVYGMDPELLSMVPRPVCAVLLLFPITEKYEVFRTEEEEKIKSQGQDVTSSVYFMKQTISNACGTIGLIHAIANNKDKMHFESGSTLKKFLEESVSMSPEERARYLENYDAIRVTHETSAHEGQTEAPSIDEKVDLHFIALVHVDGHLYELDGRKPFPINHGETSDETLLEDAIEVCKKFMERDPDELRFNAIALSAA
# Method in brief: as §1
# UCHL5 = target: T5, UCHL5 (UniProt Q9Y5K5)
# T5 sequence (whole entry): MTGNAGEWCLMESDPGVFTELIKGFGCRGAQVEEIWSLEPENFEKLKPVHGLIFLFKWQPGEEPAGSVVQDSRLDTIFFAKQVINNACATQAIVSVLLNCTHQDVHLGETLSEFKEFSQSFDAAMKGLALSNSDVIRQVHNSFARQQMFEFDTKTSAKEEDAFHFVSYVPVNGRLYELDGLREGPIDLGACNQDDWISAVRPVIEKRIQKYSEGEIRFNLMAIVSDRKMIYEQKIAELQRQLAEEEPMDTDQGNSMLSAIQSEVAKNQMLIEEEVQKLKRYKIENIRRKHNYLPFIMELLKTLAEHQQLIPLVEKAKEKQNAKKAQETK
# Method in brief: as §1
# USP10 = USP10 (UniProt Q14694)
# USP10, sequence (Q14694 whole entry): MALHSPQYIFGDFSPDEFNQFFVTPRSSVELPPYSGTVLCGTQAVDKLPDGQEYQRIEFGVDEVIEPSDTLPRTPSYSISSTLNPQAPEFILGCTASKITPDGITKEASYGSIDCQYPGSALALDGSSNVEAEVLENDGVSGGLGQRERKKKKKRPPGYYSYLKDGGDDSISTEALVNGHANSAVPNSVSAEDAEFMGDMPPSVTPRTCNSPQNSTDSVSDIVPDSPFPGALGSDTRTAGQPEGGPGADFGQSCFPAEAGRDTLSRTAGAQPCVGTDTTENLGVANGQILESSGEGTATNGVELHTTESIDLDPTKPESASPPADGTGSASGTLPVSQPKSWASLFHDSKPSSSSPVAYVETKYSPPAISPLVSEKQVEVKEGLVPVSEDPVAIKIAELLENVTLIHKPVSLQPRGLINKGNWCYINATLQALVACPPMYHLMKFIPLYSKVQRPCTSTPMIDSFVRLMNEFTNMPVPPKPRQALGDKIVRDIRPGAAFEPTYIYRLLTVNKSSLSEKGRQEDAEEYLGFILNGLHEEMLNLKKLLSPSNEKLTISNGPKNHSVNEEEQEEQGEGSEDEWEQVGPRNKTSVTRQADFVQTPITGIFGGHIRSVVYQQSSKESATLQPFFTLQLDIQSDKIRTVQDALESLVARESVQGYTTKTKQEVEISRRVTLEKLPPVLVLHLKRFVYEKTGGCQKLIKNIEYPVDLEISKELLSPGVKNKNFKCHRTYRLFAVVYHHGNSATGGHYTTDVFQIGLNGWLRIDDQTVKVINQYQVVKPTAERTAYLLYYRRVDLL
# Method in brief: as §1
# USP15 = target: T6, USP15 (UniProt Q9Y4E8)
# T6 sequence (whole entry): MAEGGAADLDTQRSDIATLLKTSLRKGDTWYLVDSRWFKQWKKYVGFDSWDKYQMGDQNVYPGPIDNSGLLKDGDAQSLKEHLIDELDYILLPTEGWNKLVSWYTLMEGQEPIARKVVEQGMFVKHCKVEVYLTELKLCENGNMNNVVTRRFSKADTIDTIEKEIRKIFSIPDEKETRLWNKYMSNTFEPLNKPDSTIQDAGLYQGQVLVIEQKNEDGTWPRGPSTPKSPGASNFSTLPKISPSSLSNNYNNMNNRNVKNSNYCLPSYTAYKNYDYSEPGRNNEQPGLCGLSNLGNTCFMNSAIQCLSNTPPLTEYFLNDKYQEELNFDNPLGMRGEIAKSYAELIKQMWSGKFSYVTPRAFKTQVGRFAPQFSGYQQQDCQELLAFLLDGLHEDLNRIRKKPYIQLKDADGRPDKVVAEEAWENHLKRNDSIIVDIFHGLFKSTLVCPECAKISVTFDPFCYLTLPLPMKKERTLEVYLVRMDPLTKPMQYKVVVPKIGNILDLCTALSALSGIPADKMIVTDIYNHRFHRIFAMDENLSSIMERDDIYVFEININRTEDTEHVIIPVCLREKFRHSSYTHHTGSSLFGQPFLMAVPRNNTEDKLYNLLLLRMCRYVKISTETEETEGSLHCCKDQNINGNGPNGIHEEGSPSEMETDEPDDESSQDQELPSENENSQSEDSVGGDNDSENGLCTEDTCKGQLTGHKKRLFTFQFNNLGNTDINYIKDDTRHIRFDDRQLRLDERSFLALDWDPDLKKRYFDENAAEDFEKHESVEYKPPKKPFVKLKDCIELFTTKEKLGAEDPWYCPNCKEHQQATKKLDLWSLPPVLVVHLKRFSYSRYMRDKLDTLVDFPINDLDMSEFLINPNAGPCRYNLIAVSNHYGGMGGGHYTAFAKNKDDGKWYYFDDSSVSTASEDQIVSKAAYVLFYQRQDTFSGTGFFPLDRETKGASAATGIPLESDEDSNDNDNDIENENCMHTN
# Method in brief: as §1
# USP16 = USP16 (UniProt Q9Y5T5)
# USP16, sequence (Q9Y5T5 whole entry, looked up): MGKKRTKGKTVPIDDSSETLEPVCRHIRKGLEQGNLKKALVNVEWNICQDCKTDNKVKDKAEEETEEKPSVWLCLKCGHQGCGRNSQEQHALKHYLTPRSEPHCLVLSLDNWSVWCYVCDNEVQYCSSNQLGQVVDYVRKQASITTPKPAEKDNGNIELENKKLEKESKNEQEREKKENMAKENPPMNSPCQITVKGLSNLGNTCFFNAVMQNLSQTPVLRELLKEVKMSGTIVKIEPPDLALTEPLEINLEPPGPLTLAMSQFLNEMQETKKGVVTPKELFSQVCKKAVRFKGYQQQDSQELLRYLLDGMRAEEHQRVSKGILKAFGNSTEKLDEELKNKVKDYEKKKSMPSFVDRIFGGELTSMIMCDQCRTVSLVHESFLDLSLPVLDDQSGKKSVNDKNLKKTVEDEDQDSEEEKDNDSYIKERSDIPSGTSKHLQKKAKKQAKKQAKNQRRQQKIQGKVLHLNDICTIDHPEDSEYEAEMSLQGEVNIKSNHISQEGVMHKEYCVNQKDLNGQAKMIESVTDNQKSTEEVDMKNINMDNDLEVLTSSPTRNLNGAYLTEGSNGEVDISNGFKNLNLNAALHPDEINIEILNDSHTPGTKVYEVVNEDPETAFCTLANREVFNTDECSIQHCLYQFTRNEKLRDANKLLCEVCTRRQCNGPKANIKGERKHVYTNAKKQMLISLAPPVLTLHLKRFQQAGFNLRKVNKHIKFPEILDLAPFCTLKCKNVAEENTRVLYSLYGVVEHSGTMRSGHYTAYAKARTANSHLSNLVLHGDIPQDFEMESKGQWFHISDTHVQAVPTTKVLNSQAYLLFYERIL
# Method in brief: as §1
smiles,measurement,setting,value
CC(O)CC1CCN(C(=O)CCl)CC1 (stereo not given),log2 ratio of Biotin-Ahx-Ub-VS probe labelling,OTUD6B,-0.0339
same,log2 ratio of Biotin-Ahx-Ub-VS probe labelling,OTUD7B,-0.302
same,log2 ratio of Biotin-Ahx-Ub-VS probe labelling,PRPF8,0.0532
same,log2 ratio of Biotin-Ahx-Ub-VS probe labelling,PSMD7,-0.0764
same,log2 ratio of Biotin-Ahx-Ub-VS probe labelling,UCHL1,-1.53 (active)
same,log2 ratio of Biotin-Ahx-Ub-VS probe labelling,UCHL3,0.294
same,log2 ratio of Biotin-Ahx-Ub-VS probe labelling,UCHL5,-0.019
same,log2 ratio of Biotin-Ahx-Ub-VS probe labelling,USP10,-0.0376
same,log2 ratio of Biotin-Ahx-Ub-VS probe labelling,USP15,-0.0583
same,log2 ratio of Biotin-Ahx-Ub-VS probe labelling,USP16,-0.771
